RN4220 kill: kills Staphylococcus aureus RN4220; inhibition, % (concentration not given with the values); S. aureus RN4220 growth, OD600, 16 h; hit rate 0.33% among 330,000; in the data active = inhibition above about 85%;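 note: plate controls were untreated cells for no effect and reference antibiotic for full effect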
PfHsp40 rescue: restores yeast growth despite PfHsp40 toxicity; S. cerevisiae expressing PfHsp40, growth rescue, ATP luminescence; growth rescue, % at 12.5 µM; hit rate 0.68% among 340,000; AID 504582; in the data active = growth rescue above about 28%, passing the limit was not always enough;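 note: yeast W303a lacking pdr1 and pdr3 grown in galactose medium; growth measured after three days at 30 °C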
ugtP null kill: growth inhibition of S. aureus ugtP deletion strain | S. aureus RN4220 ugtP deletion, OD600 growth, 16 h | growth inhibition, % (test concentration not listed) | hit rate 0.54% among 330,000 | AID 1259309; in the data active = growth inhibition above about 68%;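 note: plate controls were untreated wells for no effect and antibiotic for full effect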
BJeLR viability: BJeLR cell viability loss; inhibition, % (no concentration beside the values); BJeLR (HRASV12) viability, CellTiter-Glo ATP luminescence, 48 h; hit rate 0.17% among 300,000; AID 1554; in the data active = inhibition above about 50%
CCHFV vOTU inh: CCHFV vOTU protease inhibition; inhibition, % at 11.5 µM; hit rate 0.55% among 370,000; Pep-AMC fluorescence; in the data active = inhibition above about 30%; note: 0% = vehicle wells with enzyme and 100% = no enzyme wells
Active calls of the source: *. Shown are actives, neighbours in structure and some others; about 1.6% of the full set was active somewhere.

Screening CC(=O)NCC(=O)OCC(=O)Nc1ccc(C(C)=O)cc1 returned RN4220 kill 4, PfHsp40 rescue 1, ugtP null kill 10, BJeLR viability -14 and CCHFV vOTU inh 2.
For Cc1noc(C)c1NC(=O)N(C)CC1Oc2ccc(NS(=O)(=O)c3cccs3)cc2C(=O)N(C(C)CO)CC1C (stereo not drawn) the results were RN4220 kill 7 and ugtP null kill 0.
Screening O=C(c1ccc(S(=O)(=O)N2CCCCCC2)cc1)N1CCC(CN2C(=O)c3cccc4cccc(c34)C2=O)CC1 returned RN4220 kill -4, PfHsp40 rescue 44*, ugtP null kill -12, BJeLR viability 6 and CCHFV vOTU inh -16.
Screening CCN1C(=O)C2C(c3ccc(SC4CCCCC4)cc3)N3CCC[C@@]3(C(=O)OC)C2C1=O (stereo partly drawn) returned RN4220 kill 3 and ugtP null kill -8.
CCCCCCCCCCn1ccc(=N)cc1 was read as RN4220 kill 100*, PfHsp40 rescue -1, ugtP null kill 101*, BJeLR viability 4 and CCHFV vOTU inh 11.
For CC(=NNC(=S)N(Cc1ccccn1)Cc1ccccn1)c1cnccn1 the results were PfHsp40 rescue 113* and CCHFV vOTU inh 13.
For CCOC(=O)C1(CCC(C)=NNC(N)=O)CC(C)OC1=O (stereo not drawn) the results were RN4220 kill 7 and ugtP null kill 1.
Screening CCCCCCCn1c2c(c(=N)c3ccccc31)CCC2 returned RN4220 kill 25, PfHsp40 rescue 0, ugtP null kill 89*, BJeLR viability 16 and CCHFV vOTU inh -6.
For S=C(NN=C(c1ccccc1)c1ccccn1)N(Cc1ccccn1)Cc1ccccn1 the results were PfHsp40 rescue 135* and CCHFV vOTU inh 22.
For COc1cccc(C=Nn2nnnc2N)c1 the results were RN4220 kill 0 and ugtP null kill -4.
For CCCS(=O)(=O)c1c(S(=O)(=O)CCC)c2c(C)cccn2c1C(N)=O the results were RN4220 kill 4, PfHsp40 rescue -1, ugtP null kill -3, BJeLR viability -2 and CCHFV vOTU inh -9.
COC(=O)C1=C(c2ccc(F)cc2OCc2ccccc2)CC2CCC1N2C(=O)NCc1ccc([N+](=O)[O-])cc1 (stereo not drawn) was read as RN4220 kill -9 and ugtP null kill 4.
`COC(=O)C(Cc1ccccc1)N(Cc1ccccc1)S(=O)(=O)N(Cc1ccccc1)C(Cc1ccccc1)C(=O)OC` (stereo not drawn) gave RN4220 kill 0 and ugtP null kill -6.
Screening Cc1cccc(NC(=O)CSc2ccc(-c3ccccn3)nn2)c1C returned RN4220 kill 7, PfHsp40 rescue 200*, ugtP null kill -3, BJeLR viability -1 and CCHFV vOTU inh 4.
`CC1=CC(=O)C=C(C)C1=NOS(=O)(=O)c1ccccc1` gave RN4220 kill 4, PfHsp40 rescue 335*, ugtP null kill 12, BJeLR viability 82* and CCHFV vOTU inh 3.
Screening O=C(Oc1c(Cl)cc(Cl)c2cccnc12)c1ccco1 returned RN4220 kill 99*, PfHsp40 rescue -2, ugtP null kill 98*, BJeLR viability 5 and CCHFV vOTU inh 16.
Screening COc1ccc(C2=Nc3nc(-c4ccccc4)cn3C(c3ccc(OC)cc3)C2)cc1 (stereo not drawn) returned RN4220 kill -8, PfHsp40 rescue 2, ugtP null kill 85*, BJeLR viability 4 and CCHFV vOTU inh -6.
Screening CC[C@@]1(O)C(=O)OCc2c1cc1n(c2=O)Cc2cc3c(N)cccc3nc2-1 returned RN4220 kill 9, PfHsp40 rescue 0, ugtP null kill 1, BJeLR viability 78* and CCHFV vOTU inh 5.
`CC(=NNC(=O)CNC(=O)c1cccc(F)c1)c1ccc2c(c1)CCCC2` gave RN4220 kill 3 and ugtP null kill 3.
Screening CCOC(=O)C1CCN(c2c(C(=O)c3ccccc3)cnc3ccc(Cl)cc23)CC1 returned RN4220 kill 55, PfHsp40 rescue 1, ugtP null kill 100*, BJeLR viability -15 and CCHFV vOTU inh 9.
Screening Cc1ccc(NC(=O)CNC(=O)N2CC(=O)Nc3ccccc32)cc1F returned RN4220 kill -8, PfHsp40 rescue 1, ugtP null kill 0, BJeLR viability 0 and CCHFV vOTU inh -1.
`O=C(Nc1ccc(Cl)c(C(F)(F)F)c1)C1CC=CC2CCN(C3CCCCC3)C(=O)C21` (stereo not drawn) gave RN4220 kill -2 and ugtP null kill 0.
`CCCC(C)Sc1nc2c([nH]1)c(=S)n(C)c(=O)n2C` (stereo not drawn) gave PfHsp40 rescue 38* and CCHFV vOTU inh 0.
Screening CCn1c(-c2cc(-c3ccc(C)cc3)nc3ccccc23)n[nH]c1=S returned RN4220 kill 2, PfHsp40 rescue 39*, ugtP null kill 1, BJeLR viability 0 and CCHFV vOTU inh 7.
Screening CN(C)c1ccc(C(C[N+](=O)[O-])c2c(N)n(C)c(=O)n(C)c2=O)c(F)c1C#N (stereo not drawn) returned RN4220 kill 4, PfHsp40 rescue 140*, ugtP null kill -10, BJeLR viability -4 and CCHFV vOTU inh 4.
`Cc1ccc(C)c(NC(=O)CCC(=O)NN=Cc2ccc3c(c2)OCO3)c1` gave RN4220 kill 4 and ugtP null kill -3.
Screening O=C(/C=C/c1cccs1)NC(=S)Nc1ccccc1 returned RN4220 kill 97, PfHsp40 rescue -1, ugtP null kill active, BJeLR viability 0 and CCHFV vOTU inh 7.
Cc1ccc(C)c(N2CCN(S(=O)(=O)c3ccc4c(c3)CCC(=O)N4)CC2)c1 was read as BJeLR viability -5.
Screening CC1(Cc2ccc3ccccc3n2)C(=O)Nc2ccc(OC(F)(F)F)cc21 (stereo not drawn) returned CCHFV vOTU inh 6.
CCN1CCN(C(=O)NC(C(=O)NC2C(=O)N3C(C(=O)O)=C(CSc4nnnn4C)CSC23)c2ccc(O)cc2)C(=O)C1=O (stereo not drawn) was read as RN4220 kill 101* and ugtP null kill 100*.
`O=c1c2c(-c3ccccc3)csc2ncn1N=Cc1c2ccccc2cc2ccccc12` gave RN4220 kill 1 and ugtP null kill -18.
For CCN(CC)CCOC(=O)c1ccc(NC(=O)/C=C/c2cccs2)cc1 the results were RN4220 kill 4, PfHsp40 rescue 1, ugtP null kill 12, BJeLR viability 6 and CCHFV vOTU inh 11.
`O=[N+]([O-])c1ccc2[nH]cc(S(=O)(=O)N3CCN(c4cccc(Cl)c4)CC3)c2c1` gave RN4220 kill 100*, PfHsp40 rescue 0, ugtP null kill 90*, BJeLR viability -3 and CCHFV vOTU inh 16.
Screening Cc1cccnc1Nc1nc(-c2ccccn2)cs1 returned RN4220 kill 98*, PfHsp40 rescue 77*, ugtP null kill 99*, BJeLR viability 53* and CCHFV vOTU inh 8.

Bioassay records: PubChem BioAssay, several laboratories
